Assay results as given in PubChem BioAssay AID1159580 (chemical genetic matrix, 2015).
Several values for one entry are separate records, joined by “and”; a condition that tells them apart may be missing. Identical values can stand only once. The campaign covered roughly 5,500 compounds. About 2,000 (36%) were called active. Another 18% or so got no clear call; they are omitted. Cut-off read from the data, not from the text of the source: active = normalized growth mostly below about 0.91 (no sharp cut-off); inconclusive = no clear call, values can overlap the other calls; inactive = mostly above about 0.92. The list shows a part of the results.

Assay: chemical genetic growth profiling, strain panel (AID 1159580);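 note: tested at 20 µM; growth read once vehicle control cultures reached saturation at 30 °C; 1 = growth at the plate median or of vehicle wells; lower values mean less growth of the strain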
Conditions: S. cerevisiae deletion strains, growth OD

Measured: normalized growth

CC[C@@H](C(=O)[C@@H](C)[C@@H](O)[C@H](C)[C@@H]1O[C@@H]([C@@H](CC)C(=O)O)CC[C@@H]1C)[C@H]1OC2(C=C[C@@H](O)[C@]3(CC[C@@](C)([C@H]4CC[C@](O)(CC)[C@H](C)O4)O3)O2)[C@H](C)C[C@@H]1C (some centres undefined)
0.934 (inactive) and 0.145 (active): locus YHR030C, strain SLT2, stronger effect = lower value
0.819 (inactive) and 0.137 (active): locus YJL095W, strain BCK1, stronger effect = lower value
inactive: locus YAL013W, strain DEP1, stronger effect = lower value 1.02 | locus YBR229C, strain ROT2, stronger effect = lower value 0.932 | locus YBR279W, strain paf1, stronger effect = lower value 0.94 | locus YCL029C, strain bik1, stronger effect = lower value 0.911 | locus YCL061C, strain MRC1, stronger effect = lower value 0.923 | locus YDL005C, strain med2, stronger effect = lower value 0.97 | locus YDL035C, strain GPR1, stronger effect = lower value 0.876 | locus YDL040C, strain nat1, stronger effect = lower value 0.944 | locus YDL074C, strain BRE1, stronger effect = lower value 0.963 | locus YDL101C, strain DUN1, stronger effect = lower value 0.943 | locus YDL185W, strain tfp1, stronger effect = lower value 0.988 | locus YDR001C, strain nth1, stronger effect = lower value 0.929 | locus YDR137W, strain rgp1, stronger effect = lower value 0.974 | locus YDR159W, strain sac3, stronger effect = lower value 0.941 | locus YDR195W, strain ref2 1.01 | locus YDR334W, strain swr1, stronger effect = lower value 0.98 | locus YDR335W, strain msn5, stronger effect = lower value 0.927 | locus YDR392W, strain spt3, stronger effect = lower value 1.09 | locus YEL061C, strain CIN8 (second series), stronger effect = lower value 0.948 | locus YEL061C, strain CIN8, stronger effect = lower value 0.982 | locus YER015W, strain faa2, stronger effect = lower value 0.979 | locus YER016W, strain bim1, stronger effect = lower value 0.95 | locus YER110C, stronger effect = lower value 1.01 | locus YER111C, strain swi4, stronger effect = lower value 0.96 | locus YER155C, strain BEM2 (second series), stronger effect = lower value 1.03 | locus YER155C, strain BEM2, stronger effect = lower value 1.03 | locus YER167W, strain BCK2, stronger effect = lower value 0.914 | locus YGL173C, strain kem1, stronger effect = lower value 0.917 | locus YGL227W, strain vid30, stronger effect = lower value 0.943 | locus YGL240W, strain doc1, stronger effect = lower value 1 | locus YGR078C, strain PAC10, stronger effect = lower value 0.986 | locus YGR135W, strain pre9, stronger effect = lower value 0.932 | locus YGR252W, strain gcn5, stronger effect = lower value 0.923 | locus YHR013C, strain ard1, stronger effect = lower value 1.07 | locus YHR027C, strain rpn1, stronger effect = lower value 0.958 | locus YHR129C, strain ARP1, stronger effect = lower value 0.932 | locus YIL066C, strain RNR3, stronger effect = lower value 0.934 | locus YIL073C, strain SPO22, stronger effect = lower value 0.88 | locus YJL115W, strain asf1, stronger effect = lower value 0.985 | locus YJL134W, strain LCB3, stronger effect = lower value 0.949 | locus YJL166W, strain qcr8, stronger effect = lower value 0.926 | locus YJL187C, strain SWE1 (second series), stronger effect = lower value 0.916 | locus YJL187C, strain SWE1, stronger effect = lower value 0.935 | locus YJR043C, strain POL32, stronger effect = lower value 0.968
active: locus YAL021C, strain ccr4, stronger effect = lower value 0.721 | locus YAL026C, strain drs2, stronger effect = lower value 0.14 | locus YAL030W, strain snc1, stronger effect = lower value 0.906 | locus YBL061C, strain skt5, stronger effect = lower value 0.846 | locus YBR009C, strain hhf1, stronger effect = lower value 0.833 | locus YBR021W, strain FUR4, stronger effect = lower value 0.753 | locus YBR023C, strain chs3, stronger effect = lower value 0.839 | locus YBR171W, strain sec66, stronger effect = lower value 0.887 | locus YBR231C, strain swc5, stronger effect = lower value 0.789 | locus YCL011C, strain gbp2, stronger effect = lower value 0.867 | locus YCL016C, strain dcc1, stronger effect = lower value 0.85 | locus YCL069W, strain vba3, stronger effect = lower value 0.892 | locus YCR088W, strain abp1, stronger effect = lower value 0.877 | locus YDL134C, strain PPH21, stronger effect = lower value 0.871 | locus YDL192W, strain arf1, stronger effect = lower value 0.136 | locus YDR069C, strain doa4, stronger effect = lower value 0.872 | locus YDR101C, strain arx1, stronger effect = lower value 0.891 | locus YDR162C, strain NBP2, stronger effect = lower value 0.69 | locus YDR297W, strain sur2, stronger effect = lower value 0.919 | locus YDR318W, strain mcm21, stronger effect = lower value 0.825 | locus YDR388W, stronger effect = lower value 0.668 | locus YDR502C, strain sam2, stronger effect = lower value 0.847 | locus YEL003W, strain gim4, stronger effect = lower value 0.885 | locus YEL037C, strain rad23, stronger effect = lower value 0.901 | locus YFR010W, strain ubp6, stronger effect = lower value 0.84 | locus YGL078C, strain dbp3, stronger effect = lower value 0.917 | locus YGL086W, strain mad1, stronger effect = lower value 0.863 | locus YGL167C, strain pmr1, stronger effect = lower value 0.744 | locus YGL248W, strain PDE1, stronger effect = lower value 0.878 | locus YGL253W, strain hxk2, stronger effect = lower value 0.816 | locus YHR079C, strain IRE1 (second series), stronger effect = lower value 0.837 | locus YHR079C, strain IRE1, stronger effect = lower value 0.164 | locus YHR094C, strain hxt1, stronger effect = lower value 0.877 | locus YHR142W, strain chs7, stronger effect = lower value 0.836 | locus YHR200W, strain rpn10, stronger effect = lower value 0.908 | locus YIL125W, strain kgd1, stronger effect = lower value 0.785 | locus YIR030C, strain dcg1, stronger effect = lower value 0.892 | locus YJL092W, strain hpr5, stronger effect = lower value 0.903 | locus YJL095W, strain BCK1 (second series), stronger effect = lower value 0.875 | locus YJL129C, strain trk1, stronger effect = lower value 0.707 | locus YJL154C, strain vps35, stronger effect = lower value 0.821 | locus YJL164C, strain tpk1, stronger effect = lower value 0.883 | locus YJL168C, strain set2, stronger effect = lower value 0.873
